How the values were obtained:
Assay in all cases: PBM binding z-score (relative to random genomic background probes); higher = stronger binding; sequences stand for … in GC…GCGATTGACAGCGTAGAATGAAGG
[1] = tested on: RARb homodimer (NR concentration 270 nM)
In short: (§1)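 Scanned fluorescence from custom Agilent 4×180K protein-binding microarrays was regression-normalized. Binding z-scores use random background probes as reference. Ligand-free nuclear receptor dimers were incubated on the arrays for 1 h and detected with antibodies against each partner (one per run).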

[2] = tested on: RARg:RXRa (NR concentration 270 nM, RXRa partner concentration 90 nM)
In short: as §1

[3] = tested on: RARg homodimer (NR concentration 270 nM)
In short: as §1

[4] = tested on: RXRa DBDmut IVT, anti-RXR (DBD mutation: RXRa K156A/R161A, NR concentration 90 nM)
In short: as §1

[5] = tested on: RXRa homodimer (NR concentration 180 nM)
In short: as §1

[6] = tested on: THRa:RXRa (NR concentration 90 nM, RXRa partner concentration 90 nM)
In short: as §1

[7] = tested on: THRa homodimer (NR concentration 90 nM)
In short: as §1

[8] = tested on: VDR homodimer (NR concentration 270 nM)
In short: as §1

| Sequence | PBM binding z-score [1] | PBM binding z-score [2] | PBM binding z-score [3] | PBM binding z-score [4] | PBM binding z-score [5] | PBM binding z-score [6] | PBM binding z-score [7] | PBM binding z-score [8] |
| --- | --- | --- | --- | --- | --- | --- | --- | --- |
| CAAACTACGTCACCGGAAGGTCAAAGTCCGCATG | 4.23 | 4.01 | 2.91 | 0.765 | 3.55 | 2.88 | 1.47 | 2.03 |
| CCTTACGGGTCACGAGGTTATAGTACGACGAGCG | 3.95 | 6.29 | 6 | 1.55 | 7.51 | 3.87 | 1.19 | 2.14 |
| CCTCGGAGGAAAGAAGGTCAGAGCTGTCCGCTTT | 2.71 | 1.88 | 1.67 | 0.0436 | 1.44 | 1.93 | -0.547 | 0.00914 |
| ACAGACAGGTGAGCGAAGGTAACTCAGCTGGACG | 0.0254 | 0.199 | 0.463 | -0.651 | 0.258 | 1.74 | -0.377 | -0.771 |
| AGAATGAGATTAAGATCAGGGAAACAGAATACAT | -0.523 | 0.0579 | 0.312 | -0.493 | -0.0987 | -0.0153 | -0.567 | -0.0769 |
| CCCACTGGGGCATAAGGTTACCATAAGCCAGCCC | 1.49 | 1.56 | 1.09 | -1.4 | 1.07 | 1.92 | 1.01 | -0.364 |
| GCTATTACTTGAAAGGGCAACCGAATGATTCTCG | 2.01 | 1.27 | 1.27 | 0.581 | 0.965 | 0.521 | -0.383 | -0.15 |
| CCGACTGGGGCAGAAAGGTTAGCATACCATCCGG | 1.74 | 0.906 | 0.862 | -0.65 | 0.988 | 0.31 | -0.682 | -0.346 |
| CAAACTAGGTCAAGAGGTCAATGTCCGCTTCCCG | 5.98 | 7.68 | 7.46 | 2.81 | 7.85 | 4.21 | 2.55 | 4.02 |
| CGTCCCAGGTCAGAGAGGTCAGTGAATGCCGAGT | 4.89 | 5.03 | 5.73 | 1.72 | 4.33 | 4.24 | 2.92 | 4.31 |
| ATCGAAAGGTTGTGAGGTGAGTATACAGAAAGGC | 1.22 | 1.14 | 1.19 | -0.0955 | 1.24 | 2.23 | 1.49 | 0.162 |
| CCTGCTAGGTCAATCGTCAGCTAAAGCAGCTCGC | 2.83 | 3.59 | 4.42 | 1.78 | 2.15 | 2.11 | 0.36 | -0.0155 |
| GGAACGAGGGGAAGTTGATAGCAGAGTTTGATGG | 0.255 | -0.0496 | -0.0365 | 0.431 | 0.0141 | -0.105 | 0.182 | 0.565 |
| CCTAGTCGGTCAAGGTCACACACGCTATAGGTAC | 4.9 | 5.15 | 5.64 | 2.13 | 4.64 | 4.26 | 4.28 | 3.91 |
| CCGAGCAGGCCAATCTGGGTCACTCAAGGCTTGA | 2.28 | 1.25 | 1.68 | 0.0945 | 1.15 | 3.72 | 0.404 | 0.347 |
| CGTCAAAGTTCAACTAAGGAAACGTAAAGCACGC | 3.66 | 5.97 | 6.45 | 4.6 | 4.94 | 4.5 | 0.0826 | 3.88 |
| TCTCTGAGGACACGAAAGGTCAGAGCTCGACATC | 4.78 | 4.77 | 5.31 | 1.55 | 3.99 | 4.45 | 4.15 | 1.21 |
| GCTGCTAGGTCCGGTTGGTCAGCTAACGGGTACG | -0.107 | -0.731 | -0.757 | -0.46 | -0.726 | -0.903 | -0.944 | -0.324 |
| GCTTGTAGATCAACGTTAAGAAAGACTAAGCTAA | -0.408 | -0.256 | -0.209 | 0.0501 | -0.405 | -0.214 | -0.701 | -0.764 |
| GTAACAAGGTGAATAGGTCGTTGATGAGTAGGCG | 1.9 | 2.74 | 1.68 | 0.149 | 2.29 | 2.06 | 0.594 | 0.415 |
| CAAACTAGGTCAGGGTCAAAGTCGGTTTGTGCCA | 4.45 | 5.19 | 5.4 | 2.77 | 5.47 | 3.89 | 2.25 | 4.18 |
| TCTGCTAGGTCAGTTGGTCACCTAACGAGCTGCC | 2.87 | 2.97 | 3.79 | 0.479 | 1.15 | 1.88 | 0.86 | -0.466 |
| AGAACGTGGGCAATGAGTTGATAGCACGGGTGGC | -0.41 | -0.369 | -0.147 | -0.174 | 0.0338 | -0.628 | -0.889 | 0.376 |
| GATACAGGGTCAGCTAGAGGCCACAGTATGGAAA | 3.61 | 7.06 | 5.21 | 0.909 | 4.27 | 3.39 | 0.56 | 0.844 |
| TCTGCTAGCTCAGTTGGTCAGCTAACGAGCTGCC | -1.04 | -0.955 | -0.903 | -0.192 | -1.34 | -1.6 | -1.25 | -1.56 |
| TCCTGTAGATCAAAGGTTAAGAAAGCCGAAGCCT | 1.39 | 1.89 | 0.87 | 0.61 | 3.17 | 1.24 | -0.54 | -0.182 |
| TCTTGTAGATCAACAGGCGGTTAAGAAAGATCGA | -0.586 | 0.0814 | -0.187 | 0.904 | 0.0872 | -0.136 | -0.273 | -0.602 |
| ATCGAAAGGTCGAAGGTGTGTATACCCACCCGAA | 2.15 | 3.83 | 3.73 | 0.844 | 4.12 | 1.6 | -0.397 | 0.639 |

From the supplement of paper PMC6555819
